Inconclusive results are not listed. Active and inactive are the calls of the source. Unless noted, calls follow the shape of the full dose curve.
Tests used:
[1] = Nuclear factor erythroid 2-related factor 2/antioxidant responsive element (Nrf2/ARE) small molecule agonists: qHTS cell viability counter screen in human keratinocytes (AID 1919968; active = well fitted curve in the direction sought with a large enough effect in the repeat runs; an effect the other way counts as inactive or inconclusive; also: nearly all actives have a fitted effect of over 55% in size)
Summary of the method: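 Cells of the KeratinoSens line were plated at 1,500 per well and left for 5 h before compound transfer from DMSO stocks. After a 23 h incubation (37 C, 5% CO2), CellTiter-Fluor was added. Signal was taken as fluorescence intensity 1 h later.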

[2] = Nuclear factor erythroid 2-related factor 2/antioxidant responsive element (Nrf2/ARE) small molecule agonists: luciferase reporter gene qHTS assay in human keratinocytes (AID 1919969); also: nearly all actives have a fitted effect of over 35% in size
[3] = molecular target: Gonadotropin-releasing hormone receptor (Homo sapiens) (UniProt P30968); assay: Human gonadotropin-releasing hormone receptor (GnRHR) small molecule agonists, calcium flux assay in GnRHR-HEK293 cells (AID 1920063); also: nearly all actives have a fitted effect of over 35% in size
Summary of the method: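 Compounds dissolved in DMSO are pin-transferred onto dye-loaded GnRHR-HEK293 cells, which were seeded 18 h before at 37 C/5% CO2. Calcium signal is read as fluorescence intensity at 1 s intervals for 3 min.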

[4] = molecular target: KiSS-1 receptor (Homo sapiens) (UniProt Q969F8); assay: Human kisspeptin (KISS1R) small molecule agonists, calcium flux assay in KISS1R-HEK293 cells (AID 1920064; active = well fitted curve in the direction sought with a large enough effect in the repeat runs; an effect the other way counts as inactive or inconclusive)
Summary of the method: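 Cell line: HEK293, stable human KISS1R. Dye loading 1 h at 37 C after 18 h culture. Read: kinetic fluorescence, 480/540 nm, 3 min at 1 s intervals.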

[5] = G protein-coupled receptor (GPCR) small molecule agonists, calcium flux assay: HEK293 wild type cell line counter screen (AID 1920065)
Summary of the method: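 Tox21 10K compounds, 15 concentrations each in triplicate, pin-transferred in DMSO onto dye-loaded cells; kinetic read at 480/540 nm for 3 min, 1 s intervals.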

[6] = p53 small molecule agonists, cell-based qHTS assay with human liver microsomes: qHTS cell viability counter screen (AID 1963579); also: nearly all actives have a fitted effect of over 45% in size
Summary of the method: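 In this multiplexed counter screen, the reporter plates were subsequently treated with CellTiter-Glo so that cell viability, reflected by luminescence, could be recorded for p53RE-bla cells dosed 16 h with compounds under microsomal activation (HLM and NADPH).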

[7] = p53 small molecule agonists, cell-based qHTS assay: qHTS cell viability counter screen (AID 1963581); also: nearly all actives have a fitted effect of over 45% in size
Summary of the method: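 ATP content measured by luminescence in HCT-116 p53RE-bla cells treated 16 h at 37 C, same wells as the reporter screen.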

[8] = molecular target: 5-hydroxytryptamine receptor 2A (Homo sapiens) (UniProt P28223); assay: 5-hydroxytryptamine receptor 2A (HTR2A) small molecule antagonists, cell-based qHTS assay (AID 1963586); also: nearly all actives have a fitted effect of over 45% in size
Summary of the method: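 CHO cells stably expressing human HTR2A were plated for 18 h at 37 C, then loaded with calcium dye for 1 h. Compounds were preincubated 5 min at room temperature before DOI (4 nM solution) was added. Kinetic fluorescence was read for 3 min.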

[9] = molecular target: 5-hydroxytryptamine receptor 2A (Homo sapiens) (UniProt P28223); assay: 5-hydroxytryptamine receptor 2A (HTR2A) small molecule agonists, cell-based qHTS assay (AID 1963587); also: nearly all actives have a fitted effect of over 30% in size
Summary of the method: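 HTR2A-CHO cells, plated 18 h at 37 C/5% CO2, dye-loaded 1 h at 37 C; compounds in DMSO added by pin tool (agonist mode). Intracellular calcium flux read as kinetic fluorescence on FDSS over 2 min at 1 s intervals.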

[10] = molecular target: Muscarinic acetylcholine receptor M1 (Homo sapiens) (UniProt P11229); assay: Cholinergic receptor muscarinic 1 (CHRM1) small molecule antagonists, cell-based qHTS assay (AID 1963588); also: nearly all actives have a fitted effect of over 40% in size
Summary of the method: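 Compounds were tested at 15 concentrations in three independent runs. Dye-loaded CHRM1-CHO cells were exposed 5 min at room temperature before stimulation by acetylcholine added at 50nM. Intracellular calcium was read kinetically on FDSS for 3 min.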

[11] = cAMP Responsive Elements (CRE) small molecule agonists, cell-based qHTS assay (AID 1963590)
Summary of the method: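 HEK 293T cells stably bearing CRE-bla were plated at 2,000 cells per well and rested 18 h. Compounds, positive controls or DMSO were added for 3 h at 37 C. LiveBLAzer B/G substrate was then loaded for 2 h at room temperature.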

[12] = cAMP Responsive Elements (CRE) small molecule antagonists, cell-based qHTS assay (AID 1963591; active = well fitted inhibition curve with a large enough effect in the signal ratio in the repeat runs, not every such curve was filed as active; the % refers to the signal ratio)
Summary of the method: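 First, CRE-bla HEK293T cells settled 18 h at 37 C. Next, compound and 0.25 uM final NKH477 were applied for 3 h. Last, LiveBLAzer B/G substrate was loaded for 2 h at room temperature.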

[13] = molecular target: Beta-2 adrenergic receptor (Homo sapiens) (UniProt P07550); assay: Adrenergic beta2 receptor (ADRB2) small molecule antagonists, cell-based qHTS assay (AID 1963592); also: series mostly up to about 92 µM; nearly all actives have a fitted effect of over 50% in size
Summary of the method: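 Assay format: CHO-ADRB2 cells, 18-20hr seeding at 37C/5% CO2, then compound plus 1nM isoproterenol agonist mix for 0.5hr RT. Homogeneous time-resolved fluorescence cAMP detection after 1hr, expressed as 665/615 nm ratio.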

[14] = molecular target: Beta-2 adrenergic receptor (Homo sapiens) (UniProt P07550); assay: Adrenergic beta2 receptor (ADRB2) small molecule agonists, cell-based qHTS assay (AID 1963593);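 also: CHO cells stably overexpressing human ADRB2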
Summary of the method: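 CHO cells stably over-expressing ADRB2 were plated overnight at 37C, then dosed with compounds plus a stimulation mix containing 100uM IBMX and 25uM Ro-20-1724 for 0.5hr at room temperature. cAMP was measured by HTRF competition, 1hr.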

[15] = molecular target: D(2) dopamine receptor (Homo sapiens) (UniProt P14416); assay: Dopamine D2 receptor (DRD2) small molecule antagonists, cell-based qHTS assay (AID 1963595; active = well fitted inhibition curve with a large enough effect in the signal ratio in the repeat runs, with a control signal flat; the % refers to the signal ratio)
Summary of the method: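 DRD2-HEK293; 0.1 mM Ro20-1724; cpd 10 min RT; NKH477 200 nM + quinpirole 12 nM, 30 min RT; HTRF cAMP (cAMP-d2/anti-cAMP cryptate), 665/620 nm ratio after 1 h.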

[16] = molecular target: Muscarinic acetylcholine receptor M1 (Homo sapiens) (UniProt P11229); assay: Cholinergic receptor muscarinic 1 (CHRM1) small molecule agonists, cell-based qHTS assay (AID 1963589); also: nearly all actives have a fitted effect of over 35% in size
Summary of the method: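 Homogeneous fluorescence calcium flux, agonist mode. Human M1-expressing CHO cells; compound dosed at 15 concentrations, three independent runs; signal sampled every 1 sec.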

[17] = molecular target: D(2) dopamine receptor (Homo sapiens) (UniProt P14416); assay: Dopamine D2 receptor (DRD2) small molecule agonists, cell-based qHTS assay (AID 1963594); also: nearly all actives have a fitted effect of over 35% in size
Summary of the method: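 HEK293 cells stably expressing DRD2 were cultured 24 h at 37 C, then given Ro20-1724 (0.1 mM final) and compounds for 10 min at room temperature. NKH477 (200nM) was then added for 30 min. cAMP was read by HTRF.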

[18] = p53 small molecule agonists, cell-based qHTS assay with rat liver microsomes: qHTS cell viability counter screen (AID 1963580); also: nearly all actives have a fitted effect of over 45% in size
Summary of the method: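 Counter screen for cytotoxicity under metabolic activation: rat liver microsomes and NADPH, 0.5 mg/mL final each, added with compounds to p53RE-bla HCT-116 cells; 16 h at 37 C, then ATP luminescence read.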
% is scaled to controls: 0 for no effect and ±100 for the full control effect.

Sequence of Muscarinic acetylcholine receptor M1 (Homo sapiens) (P11229 whole entry, looked up): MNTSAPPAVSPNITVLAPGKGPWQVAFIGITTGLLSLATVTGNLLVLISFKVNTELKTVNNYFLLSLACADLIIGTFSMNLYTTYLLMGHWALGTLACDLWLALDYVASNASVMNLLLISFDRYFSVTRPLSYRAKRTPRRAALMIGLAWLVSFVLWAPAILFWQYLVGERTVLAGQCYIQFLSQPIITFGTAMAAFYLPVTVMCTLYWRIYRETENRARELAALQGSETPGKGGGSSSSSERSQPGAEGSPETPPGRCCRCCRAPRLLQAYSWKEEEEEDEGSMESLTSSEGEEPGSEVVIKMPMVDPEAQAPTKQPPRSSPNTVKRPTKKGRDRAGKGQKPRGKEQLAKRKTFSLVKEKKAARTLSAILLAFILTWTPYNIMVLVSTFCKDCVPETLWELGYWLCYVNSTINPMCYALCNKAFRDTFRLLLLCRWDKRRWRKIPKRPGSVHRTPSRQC
Sequence of Beta-2 adrenergic receptor (Homo sapiens) (P07550 whole entry, looked up): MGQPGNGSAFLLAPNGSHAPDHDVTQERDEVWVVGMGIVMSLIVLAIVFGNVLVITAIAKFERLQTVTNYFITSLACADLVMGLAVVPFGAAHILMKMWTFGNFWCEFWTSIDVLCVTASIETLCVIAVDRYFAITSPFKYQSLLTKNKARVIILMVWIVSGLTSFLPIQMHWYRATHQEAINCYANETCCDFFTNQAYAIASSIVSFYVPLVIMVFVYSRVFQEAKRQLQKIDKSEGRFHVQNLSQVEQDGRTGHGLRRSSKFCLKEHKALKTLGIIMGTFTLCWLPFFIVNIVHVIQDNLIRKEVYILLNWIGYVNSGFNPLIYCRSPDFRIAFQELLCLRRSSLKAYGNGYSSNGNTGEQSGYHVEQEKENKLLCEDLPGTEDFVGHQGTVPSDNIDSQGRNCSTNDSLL
Sequence of D(2) dopamine receptor (Homo sapiens) (P14416 whole entry, looked up): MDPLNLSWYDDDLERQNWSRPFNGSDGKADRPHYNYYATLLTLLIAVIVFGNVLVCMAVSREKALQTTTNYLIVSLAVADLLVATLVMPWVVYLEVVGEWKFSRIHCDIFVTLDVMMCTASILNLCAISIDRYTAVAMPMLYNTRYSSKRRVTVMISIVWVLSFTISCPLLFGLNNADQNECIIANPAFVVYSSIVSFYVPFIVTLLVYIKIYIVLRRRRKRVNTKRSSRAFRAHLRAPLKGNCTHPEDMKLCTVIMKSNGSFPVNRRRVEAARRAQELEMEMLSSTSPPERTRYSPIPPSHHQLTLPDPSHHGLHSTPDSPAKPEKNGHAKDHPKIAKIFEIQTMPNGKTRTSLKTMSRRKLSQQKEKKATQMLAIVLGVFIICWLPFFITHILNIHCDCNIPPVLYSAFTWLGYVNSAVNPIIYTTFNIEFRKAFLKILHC
Sequence of Gonadotropin-releasing hormone receptor (Homo sapiens) (P30968 whole entry, looked up): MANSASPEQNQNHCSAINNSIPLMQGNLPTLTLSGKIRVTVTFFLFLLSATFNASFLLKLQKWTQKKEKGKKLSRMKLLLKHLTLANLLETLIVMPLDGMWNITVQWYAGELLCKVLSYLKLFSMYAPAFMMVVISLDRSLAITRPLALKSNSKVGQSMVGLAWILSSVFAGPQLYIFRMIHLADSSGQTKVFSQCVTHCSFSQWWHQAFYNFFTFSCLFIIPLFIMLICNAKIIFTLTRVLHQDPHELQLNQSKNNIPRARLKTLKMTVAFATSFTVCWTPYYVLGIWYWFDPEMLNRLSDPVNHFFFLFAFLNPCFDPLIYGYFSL
Sequence of 5-hydroxytryptamine receptor 2A (Homo sapiens) (P28223 whole entry, looked up): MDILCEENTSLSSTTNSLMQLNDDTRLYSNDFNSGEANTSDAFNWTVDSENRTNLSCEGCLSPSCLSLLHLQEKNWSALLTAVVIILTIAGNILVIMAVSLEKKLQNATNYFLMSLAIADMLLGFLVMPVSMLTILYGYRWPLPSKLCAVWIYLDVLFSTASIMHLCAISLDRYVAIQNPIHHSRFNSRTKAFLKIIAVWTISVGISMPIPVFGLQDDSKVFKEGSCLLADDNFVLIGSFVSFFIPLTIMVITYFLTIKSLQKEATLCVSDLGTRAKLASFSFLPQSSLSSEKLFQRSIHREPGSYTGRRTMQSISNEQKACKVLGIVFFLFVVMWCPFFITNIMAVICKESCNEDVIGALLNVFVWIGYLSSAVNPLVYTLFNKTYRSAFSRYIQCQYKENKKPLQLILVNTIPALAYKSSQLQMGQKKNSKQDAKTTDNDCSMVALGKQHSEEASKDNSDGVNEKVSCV
Sequence of KiSS-1 receptor (Homo sapiens) (Q969F8 whole entry, looked up): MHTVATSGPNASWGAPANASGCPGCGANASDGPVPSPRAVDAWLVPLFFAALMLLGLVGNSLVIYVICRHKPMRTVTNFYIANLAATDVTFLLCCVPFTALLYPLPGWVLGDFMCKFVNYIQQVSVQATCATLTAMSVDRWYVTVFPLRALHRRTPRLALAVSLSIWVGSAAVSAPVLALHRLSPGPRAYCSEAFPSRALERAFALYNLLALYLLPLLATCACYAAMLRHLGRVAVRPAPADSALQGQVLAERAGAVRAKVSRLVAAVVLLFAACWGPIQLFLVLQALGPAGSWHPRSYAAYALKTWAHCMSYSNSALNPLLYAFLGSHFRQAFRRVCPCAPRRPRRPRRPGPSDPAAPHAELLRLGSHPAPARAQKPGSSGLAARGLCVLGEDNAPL

COc1nc(C)nc(N)n1
inactive: Potency [1] | Potency [2] | Potency [3] | Potency [4] | Potency [5] | Potency [6] | Potency [7] | Potency [8] | Potency [9] | Potency [10] | Potency [11] | Potency [12] | Potency [13] | Potency [14] | Potency [15]

O=C(Cl)c1c(Cl)cccc1Cl
inactive: Potency [1] | Potency [2] | Potency [3] | Potency [4] | Potency [5] | Potency [6] | Potency [7] | Potency [8] | Potency [9] | Potency [10] | Potency [16] | Potency [11] | Potency [12] | Potency [13] | Potency [14] | Potency [17] | Potency [15]

CC(=O)Nc1ccc(OCCOCCOc2ccc(NC(C)=O)cc2)cc1
inactive: Potency [1] | Potency [2] | Potency [3] | Potency [4] | Potency [5] | Potency [6] | Potency [7] | Potency [8] | Potency [9] | Potency [10] | Potency [16] | Potency [11] | Potency [12] | Potency [13] | Potency [14] | Potency [17] | Potency [15]

COc1ccnc(CS(=O)c2nc3ccc(OC(F)F)cc3[nH]2)c1OC (stereo not given)
inactive: Potency [1] | Potency [2] | Potency [3] | Potency [4] | Potency [5] | Potency [6] | Potency [18] | Potency [11] | Potency [12] | Potency [13] | Potency [17]

C=C(C)C(=O)OCCCCCCCCCCCCCCCCCC
inactive: activity change, negative = cytotoxicity [1] 0.16% [at 19 µM] | activity, positive = activation [2] -9.09% [at 19 µM] | activity change [3] 1.34% [at 11.8 µM, stronger effect = higher value] | activation [4] 1.35% [at 15.8 µM] | activation [5] 0.174% [at 11.8 µM] | activity change, negative = cytotoxicity [6] -5.03% [at 13.5 µM] | activity change, negative = cytotoxicity [7] -0.723% [at 13.5 µM] | activity, negative = inhibition [8] -3.48% [at 12.7 µM] | activation [9] -0.137% [at 15.9 µM] | activity, negative = inhibition [10] -12.8% [at 12.6 µM] | activation [16] 0.19% [at 15.8 µM] | activation [11] -2.05% [at 19 µM] | activation [14] -0.576% [at 19 µM] | activation [17] -1.1% [at 19 µM] | activity change, negative = inhibition [15] -0.773% [at 18.9 µM]

Nc1ccn([C@@H]2O[C@H](CO)[C@@H](O)C2O)c(=O)n1 (stereo not given in full)
inactive: Potency [1] | Potency [2] | Potency [3] | Potency [4] | Potency [5] | Potency [6] | Potency [7] | Potency [11] | Potency [12] | Potency [13] | Potency [14] | Potency [17] | Potency [15]

CO[C@@]1(NC(=O)Cc2cccs2)C(=O)N2C(C(=O)O)=C(COC(N)=O)CS[C@@H]21
inactive: Potency [1] | Potency [2] | Potency [3] | Potency [4] | Potency [5] | Potency [18] | Potency [7] | Potency [8] | Potency [9] | Potency [10] | Potency [16] | Potency [11] | Potency [12] | Potency [13] | Potency [14] | Potency [17] | Potency [15]

Reference: PubChem BioAssay (Tox21)
